Assay results published in PubChem BioAssay AID1851 (National Center for Advancing Translational Sciences (NCATS), 2009).
In all, about 16,000 compounds went through this assay and about 5,700 (36%) were called active. Another 24% or so got no clear call; they are omitted. Some of the results follow. Unmarked numbers belong to inactive results. The call rests on the fitted dose curve; in most records, active means well fitted curve in the direction sought with a large enough effect; inconclusive means small, poorly fitted or top-dose-only effect, or effect the other way; inactive means no such curve, though single readings can be large or run the other way.

biological target: Cytochrome P450 1A2 (Homo sapiens) (UniProt P05177); test: Cytochrome panel assay with activity outcomes; details: recombinant CYP, pro-luciferin dealkylation, luminescence, p450-cyp1a2; series mostly up to 57.1 µM
Sequence (P05177 whole entry, looked up): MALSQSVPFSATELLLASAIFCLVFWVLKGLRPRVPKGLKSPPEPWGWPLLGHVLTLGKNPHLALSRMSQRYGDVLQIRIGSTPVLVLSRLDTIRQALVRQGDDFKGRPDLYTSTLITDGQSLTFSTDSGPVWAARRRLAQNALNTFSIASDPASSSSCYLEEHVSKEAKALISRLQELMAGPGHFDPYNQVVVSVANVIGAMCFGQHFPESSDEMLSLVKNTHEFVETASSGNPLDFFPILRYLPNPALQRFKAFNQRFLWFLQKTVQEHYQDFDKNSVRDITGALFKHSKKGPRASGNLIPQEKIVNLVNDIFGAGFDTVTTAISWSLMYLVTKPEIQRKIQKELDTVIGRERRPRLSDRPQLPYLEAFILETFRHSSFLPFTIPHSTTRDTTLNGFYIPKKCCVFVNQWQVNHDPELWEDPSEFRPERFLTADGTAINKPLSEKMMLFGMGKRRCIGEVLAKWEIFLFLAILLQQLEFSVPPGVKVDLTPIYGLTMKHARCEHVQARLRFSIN
On the % scale 0 is the no-effect control and ±100 the full control effect.

Question: How did the AC50 turn out when `NCC[C@H](O)C(=O)N[C@H]1C[C@@H](N)[C@@H](O[C@H]2O[C@@H](CN)[C@@H](O)[C@@H](O)[C@@H]2N)[C@@H](O[C@H]2O[C@@H](CO)[C@@H](O)[C@@H]2O)[C@@H]1O` was run?
Answer: inactive

Question: Which AC50 does the source give for `OC(c1ccccc1)(c1ccccc1)C1CCNCC1` here?
Answer: inactive

Question: `CCCCn1c(O)c(C(CC)=NCc2ccc(F)cc2)c(=O)[nH]c1=O` was tested. Which AC50 did it give?
Answer: 8.91 µM (active)

Question: How did the AC50 turn out when `Nc1nc2ccc(Cl)cc2c2nc(-c3ccco3)nn12` was run?
Answer: 0.0631 µM (active)

Question: Which AC50 does the source give for `COc1ccccc1CN1CCCC2(CCN(C(=O)Oc3ccccc3)CC2)C1` here?
Answer: inactive

Question: For `CC(C)CN1CCC2(CC1)CCN(S(C)(=O)=O)CC2`, which AC50 is on record?
Answer: inactive

Question: With `CC[C@H]1CN2CCc3cc(OC)c(OC)cc3[C@H]2C[C@@H]1C[C@H]1NCCc2c1[nH]c1ccc(O)cc21` as the compound, how does the activity, negative = inhibition read?
Answer: -7.35% [at 11.4 µM]

Question: How did the AC50 turn out when `O=C(Oc1ccccc1)N1CCC2(CCN(Cc3ccccc3)CC2)CC1` was run?
Answer: inactive

Question: With `CCCCCCCCC(=O)NCc1ccc(O)c(OC)c1` as the compound, how does the AC50 read?
Answer: 12.6 µM (active)

Question: How did the AC50 turn out when `CP(=O)(O)CCCN` was run?
Answer: inactive

Question: `N[C@@H](Cc1cc(Br)c(O)c(Br)c1)C(=O)O` was tested. Which activity, negative = inhibition did it give?
Answer: -2.84% [at 11.4 µM]

Question: With `Cn1c(O)c(C(c2ccccn2)c2c(O)n(C)c(=S)n(C)c2=O)c(=O)n(C)c1=S` as the compound, how does the AC50 read?
Answer: inactive

Question: How did the activity, negative = inhibition turn out when `C[C@H]1CC[C@@]2(NC1)O[C@@H]1C[C@H]3[C@@H]4CC=C5C[C@@H](O)CC[C@]5(C)[C@@H]4CC[C@]3(C)[C@@H]1[C@@H]2C` was run?
Answer: -7.71% [at 25.6 µM]

Question: With `CCN1CCN(Cc2cc(OC)c(OC)cc2[N+](=O)[O-])CC1` as the compound, how does the AC50 read?
Answer: inactive

Question: `Cc1c2cc[n+](CCN3CCCCC3)cc2c(C)c2c1[nH]c1ccc(O)cc12` was tested. Which AC50 did it give?
Answer: 2.51 µM (active)

Question: For `Clc1ccc(C2=CCC[C@H]3CC[C@@H]2N3)cn1`, which AC50 is on record?
Answer: 15.8 µM (active)

Question: With `Nc1nc(N)c(N=Nc2ccc([As](=O)(O)O)cc2)c(=O)[nH]1` as the compound, how does the activity, negative = inhibition read?
Answer: -14.9% [at 2.29 µM]

Question: Which AC50 does the source give for `NC(=O)CN1C[C@@H](O)CC1=O` here?
Answer: inactive

Question: With `CC(C)NP(=O)(NC(C)C)OP(=O)(NC(C)C)NC(C)C` as the compound, how does the AC50 read?
Answer: inactive

Question: For `CN1CCCC2(CCN(C(=O)c3csnn3)CC2)C1`, which AC50 is on record?
Answer: inactive

Question: With `CCC1(C)CC(=O)NC(=O)C1` as the compound, how does the AC50 read?
Answer: inactive

Question: Which AC50 does the source give for `C=C1[C@@H]2C[C@@]3([C@H]1O)[C@H]1C[C@@H]4[C@@]5(C)CC[C@H](O)[C@]4([C@H]1N(CC)C5)[C@H]3C[C@H]2O` here?
Answer: inactive

Question: `N#CCCN` was tested. Which AC50 did it give?
Answer: inactive

Question: With `COc1cc(N)c(Cl)cc1C(=O)N[C@@H]1CN2CCC1CC2` as the compound, how does the AC50 read?
Answer: inactive

Question: Which AC50 does the source give for `O=[N+]([O-])c1cc([As](=O)(O)O)ccc1O` here?
Answer: inactive

Question: With `CCCn1c(C)c(C(=O)c2ccc3ccccc3c2)c2ccccc21` as the compound, how does the AC50 read?
Answer: 6.31 µM (active)

Question: How did the AC50 turn out when `Oc1ccc2c3c1O[C@H]1c4oc5ccccc5c4C[C@]4(O)[C@H](C2)N(CC2CC2)CC[C@@]314` was run?
Answer: inactive

Question: With `C[C@@H]1CC[C@@H]2N(C1)C[C@H]1[C@@](O)([C@H](O)C[C@]3(O)[C@H]4CC[C@H]5[C@]6(O)O[C@]4(C[C@]13O)[C@@]5(C)CC[C@@H]6O)[C@@]2(C)O` as the compound, how does the activity, negative = inhibition read?
Answer: -15.8% [at 11.4 µM]

Question: `O=[N+]([O-])c1ccc2nc(N3CCNCC3)ccc2c1` was tested. Which AC50 did it give?
Answer: 2 µM (active)

Question: How did the activity, negative = inhibition turn out when `C[N+]1([O-])[C@H]2CC[C@H]1CC(OC(=O)[C@@H](CO)c1ccccc1)C2` (stereo not given in full) was run?
Answer: 0.783% [at 2.29 µM]

Question: How did the AC50 turn out when `O=C(Oc1ccccc1)N1CCC2(CCCN(Cc3ccccc3)C2)CC1` was run?
Answer: inactive

Question: How did the AC50 turn out when `CN1Cc2c(ccc3c2OCO3)[C@@H]2[C@@H](O)Cc3cc4c(cc3[C@@H]21)OCO4` was run?
Answer: 2.51 µM (active)

Question: How did the AC50 turn out when `CCN(CC)CC#CCOC(=O)[C@@](O)(c1ccccc1)C1CCCCC1` was run?
Answer: 1.26 µM (active)

Question: How did the AC50 turn out when `CCN(CC)C(=O)N[C@@H]1C[C@H]2c3cccc4[nH]cc(c34)C[C@@H]2N(C)C1` was run?
Answer: inactive

Question: For `ClCCNc1nc2ccc(Cl)cc2[nH]1`, which AC50 is on record?
Answer: 3.55 µM (active)

Question: Which AC50 does the source give for `CN1CCc2cc3c(cc2[C@@H]1O)OCO3` here?
Answer: inactive

Question: Which AC50 does the source give for `C=C(C)CN1CC[C@@]23c4c5ccc(O)c4O[C@H]2c2[nH]c4ccccc4c2C[C@]3(O)[C@@H]1C5` here?
Answer: inactive

Question: For `c1ccc2sc(C3(N4CCCCC4)CCCCC3)cc2c1`, which AC50 is on record?
Answer: inactive

Question: How did the AC50 turn out when `NC[C@H](O)c1ccc(O)cc1` was run?
Answer: inactive

Question: `CC(=O)NCCc1c[nH]c2ccccc12` was tested. Which AC50 did it give?
Answer: 15.8 µM (active)

Question: For `N#CC(C#N)=Cc1cc(O)c(O)c(O)c1`, which AC50 is on record?
Answer: inactive

Question: How did the AC50 turn out when `CC(C)COc1ccc(C2(C#N)CC[N+](C)(C)CC2)cc1` was run?
Answer: inactive

Question: With `O=C(O)[C@H]1[C@H](C(=O)O)[C@H]2CC[C@@H]1O2` as the compound, how does the AC50 read?
Answer: inactive

Question: For `COCC(=O)N1CCC2(CCCN(Cc3ccncc3)C2)CC1`, which AC50 is on record?
Answer: inactive

Question: With `CS(=O)(=O)N1CCCC(C(=O)N2CCC3(CC2)OCCO3)C1` (stereo not given) as the compound, how does the AC50 read?
Answer: inactive

Question: How did the AC50 turn out when `CCCC[N+]1(C)[C@@H]2CC(OC(=O)[C@@H](CO)c3ccccc3)C[C@H]1[C@H]1O[C@H]12` (stereo not given in full) was run?
Answer: inactive

Question: For `N[C@H](CCl)C(=O)O`, which AC50 is on record?
Answer: inactive

Question: `Cc1ccc(C2CC(=O)C(C=NCCN3CCN(C(=O)Cc4ccccc4)CC3)=C(O)C2)cc1` (stereo not given) was tested. Which AC50 did it give?
Answer: inactive

Question: How did the AC50 turn out when `CC(O)(CS(=O)(=O)c1ccccc1)C(=O)Nc1cccc(C(F)(F)F)c1` (stereo not given) was run?
Answer: inactive

Question: Which AC50 does the source give for `CN1[C@@H]2CC[C@H]1CC(NC(=O)c1nn(C)c3ccccc13)C2` (stereo not given in full) here?
Answer: inactive

Question: `COc1cc(CNC(=O)CCCC/C=C\C(C)C)ccc1O` was tested. Which AC50 did it give?
Answer: 1.58 µM (active)

Question: With `CCn1cnc2c(Nc3cccc(Cl)c3)nc(N[C@@H]3CCCC[C@H]3N)nc21` as the compound, how does the AC50 read?
Answer: 15.8 µM (active)

Question: For `CCOC(=O)Cn1cc(C(=O)c2ccccc2F)c2ccccc21`, which AC50 is on record?
Answer: 3.55 µM (active)

Question: How did the AC50 turn out when `CCCN(CCC)[C@@H]1CCc2ccc(O)cc2C1` was run?
Answer: inactive

Question: `CC(C)COC(=O)OCN1C(=O)CN(CCN2CC(=O)N(COC(=O)OCC(C)C)C(=O)C2)CC1=O` was tested. Which AC50 did it give?
Answer: inactive

Question: For `CC(C)[C@@]1(NC(=O)[C@@H]2C[C@H]3c4cccc5[nH]cc(c45)C[C@@H]3N(C)C2)O[C@]2(O)[C@H]3CCCN3C(=O)[C@H](Cc3ccccc3)N2C1=O`, which AC50 is on record?
Answer: inactive

Question: How did the AC50 turn out when `C[N+](C)(C)CC#CCN1CCCC1=O` was run?
Answer: inactive

Question: How did the AC50 turn out when `CN(C)c1ccc(NC(=O)CN2C(=O)CN=C(c3ccccc3)c3ccccc32)cc1` was run?
Answer: 10 µM (active)

Question: Which AC50 does the source give for `N[C@@]1(C(=O)O)CC[C@H](C(=O)O)C1` here?
Answer: inactive

Question: With `N=C(N)c1ccc(-c2ccc(-c3ccc(C(=N)N)cc3)o2)cc1` as the compound, how does the activity, negative = inhibition read?
Answer: -1.35% [at 11.4 µM]
